Results on 7 molecules are retold here after PubChem BioAssay (EPA / NIEHS).

Test [1] in a line: ATG_M_32_XSP1: Attagene TRANS-FACTORIAL Multi-Species (XSP1) HepG2 Assay for M32 Transcription Factor (Internal Marker) (AID 2283799). Put shortly:
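Reporter transcripts from the M32 internal-control unit measured by RT-PCR, FAM labelling, HpaI digestion and capillary electrophoresis after 24 h compound exposure of transfected HepG2, 3 nM 6-alpha-fluorotestosterone included; DMSO baseline, positive-direction fit.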

Test [2] addresses human Thyroid hormone Receptor alpha (TRa), THRA (gene 7067) (UniProt P10827). Put plainly: ATG_hTRa_XSP1: Attagene TRANS-FACTORIAL Multi-Species (XSP1) HepG2 Assay for human Thyroid hormone Receptor alpha (TRa) (AID 2283805). The procedure, abridged: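 Reporter transcripts from the human TRa-Gal4 TRANS unit quantified by RT-PCR, fluorescent labeling and capillary electrophoresis after 24 hours of chemical exposure in transfected HepG2 cells; medium contains 3 nM 6-alpha-fluorotestosterone. Positive direction fit against DMSO.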

The subject of test [3] is turtle Thyroid Hormone Receptor, alpha (TRa), gene 101949057. Description: ATG_trTRa_XSP1: Attagene TRANS-FACTORIAL Multi-Species (XSP1) HepG2 Assay for turtle Thyroid Hormone Receptor, alpha (TRa) (AID 2283806). The procedure, abridged: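 After 24 h chemical exposure, reporter transcripts were measured by RT-PCR with fluorescent primer extension, HpaI digestion and capillary electrophoresis. Cells were transiently transfected HepG2 expressing exogenous NR-Gal4 chimeras; medium contained 3 nM 6-alpha-fluorotestosterone; fitted upward relative to DMSO.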

Test [4] has as its target zebrafish Thyroid Hormone Receptor alpha (TRa), thraa (gene 30670) (UniProt Q98867). Description: ATG_zfTRa_XSP1: Attagene TRANS-FACTORIAL Multi-Species (XSP1) HepG2 Assay for zebrafish Thyroid Hormone Receptor alpha (TRa) (AID 2283807). Put shortly: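 Reporter transcripts driven by a chimeric zebrafish TRa–Gal4 protein were measured by RT-PCR with fluorescent labelling and capillary electrophoresis. These came from transiently transfected HepG2 cells after 24 h chemical exposure, with 3 nM 6-alpha-fluorotestosterone added; baseline was DMSO.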

Test [5] deals with human Thyroid hormone Receptor beta (TRb), THRB (gene 7068) (UniProt P10828). Description: ATG_hTRb_XSP1: Attagene TRANS-FACTORIAL Multi-Species (XSP1) HepG2 Assay for human Thyroid hormone Receptor beta (TRb) (AID 2283808). The procedure, abridged: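 Readout is reporter mRNA induction measured by RT-PCR, fluorescent labelling and capillary electrophoresis, fitted upward relative to DMSO. Transiently transfected human HepG2 cells expressing NR-Gal4 chimeras were dosed for 24 h, medium containing 3 nM 6-alpha-fluorotestosterone.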

Test [6] is described as follows: ATG_XTT_Cytotoxicity_XSP1: Cytotoxicity Assessment in the Attagene TRANS-FACTORIAL Multi-Species (XSP1) HepG2 Assay (AID 2283810). The procedure, abridged:
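XTT viability readout taken at 24 hours post-dosing in HepG2 liver cells co-treated with 3 nM 6-alpha-fluorotestosterone. Signal loss relative to DMSO controls reflects cytotoxicity.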

Test [7] in a line: ATG_M_06_XSP2: Attagene TRANS-FACTORIAL Multi-Species (XSP2) HepG2 Assay for M06 Transcription Factor (Internal Marker) (AID 2283811).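 Also: internal background marker reporter mRNA measured by RT-PCR and capillary electrophoresis; hits are increases in signal above the DMSO baseline.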 The procedure, abridged:
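Internal-marker reporter transcript, quantified by RT-PCR, 6-FAM labelling, HpaI digestion and capillary electrophoresis, 24 hours after dosing transfected HepG2 cells with 3 nM 6-alpha-fluorotestosterone and 1.5 nM norgestrel present; DMSO baseline.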

The target in test [8] is Estrogen receptor beta (Homo sapiens) (UniProt Q92731). Put plainly: ATG_hERb_XSP2: Attagene TRANS-FACTORIAL Multi-Species (XSP2) HepG2 Assay for human Estrogen Receptor (ERb) (AID 2283813).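 Also: actives raise reporter mRNA above DMSO so AC50 reflects agonist induction.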 The procedure, abridged: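 Transient TRANS reporter system in HepG2: after 24 h of chemical, RNA is reverse-transcribed, reporter cDNA amplified, FAM-labelled and sized by capillary electrophoresis. Induction of the human ERb-Gal4 reporter is measured relative to DMSO.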

Test [9] concerns turtle Androgen Receptor (AR), gene 101947425. Put plainly: ATG_trAR_XSP2: Attagene TRANS-FACTORIAL Multi-Species (XSP2) HepG2 Assay for turtle Androgen Receptor (AR) (AID 2283815).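 Also: potency for gain of reporter signal meaning activation above DMSO baseline.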 The procedure, abridged:
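Reporter transcripts were quantified via RT-PCR and capillary electrophoresis and fitted upward against DMSO. Transiently transfected human HepG2 cells carrying NR-Gal4 chimeras were exposed 24 h, with 3 nM 6-alpha-fluorotestosterone plus 1.5 nM norgestrel added.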

Test [10] concerns the target zebrafish Estrogen Receptor (ER1), esr1 (gene 259252) (UniProt P57717). Description: ATG_zfER1_XSP2: Attagene TRANS-FACTORIAL Multi-Species (XSP2) HepG2 Assay for zebrafish Estrogen Receptor (ER1) (AID 2283816). Put shortly: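 After 24 h compound exposure, RNA from transfected HepG2 cells was reverse-transcribed and reporter transcripts resolved by capillary electrophoresis. The TRANS format reads exogenous zebrafish ER1-Gal4 chimera activity on GAL4-UAS elements; gain of signal against DMSO.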

Test [11] addresses chicken Estrogen Receptor (ERa), ESR1 (gene 396099) (UniProt P06212). Put plainly: ATG_chERa_XSP2: Attagene TRANS-FACTORIAL Multi-Species (XSP2) HepG2 Assay for chicken Estrogen Receptor (ERa) (AID 2283817).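 Also: actives raise reporter signal above DMSO so AC50 reflects ER activation.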 The procedure, abridged:
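Reporter mRNA induction read by RT-PCR, fluorescent labelling and capillary electrophoresis after 24 h exposure; positive-direction fit against DMSO baseline. HepG2 cells transfected with multiplexed GAL4-UAS units including chicken ERa chimera; medium contained 3 nM 6-alpha-fluorotestosterone plus 1.5 nM norgestrel.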

The subject of test [12] is zebrafish Estrogen Receptor (ER2a), gene 317734. Put plainly: ATG_zfER2a_XSP2: Attagene TRANS-FACTORIAL Multi-Species (XSP2) HepG2 Assay for zebrafish Estrogen Receptor (ER2a) (AID 2283818).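 Also: hits raise reporter mRNA so AC50 reflects activation of zebrafish ER2a.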 The procedure, abridged: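 Multiplexed trans-reporter readout: RT-PCR then capillary electrophoresis of reporter transcripts after 24 h compound treatment. Human HepG2 carries transfected zebrafish ER2a-Gal4 chimera; 3 nM 6-alpha-fluorotestosterone plus 1.5 nM norgestrel present. Induction scored against DMSO.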

The subject of test [13] is chicken Androgen Receptor (AR), gene 422165. Description: ATG_chAR_XSP2: Attagene TRANS-FACTORIAL Multi-Species (XSP2) HepG2 Assay for chicken Androgen Receptor (AR) (AID 2283819).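 Also: hits raise reporter mRNA above DMSO so potency is for activation.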 The procedure, abridged: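 Readout is reporter mRNA induction via RT-PCR/capillary electrophoresis after 24 h chemical exposure, positive direction relative to DMSO. Transiently transfected HepG2 express chimeric chicken AR–GAL4; AR stimulated by 3 nM 6-alpha-fluorotestosterone and 1.5 nM norgestrel.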

Test [14] addresses GAL4 Transcription Factor (Internal Marker), GAL4 (gene 855828) (UniProt P04386). Put plainly: ATG_GAL4_XSP2: Attagene TRANS-FACTORIAL Multi-Species (XSP2) HepG2 Assay for GAL4 Transcription Factor (Internal Marker) (AID 2283814).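 Also: GAL4 reporter mRNA background control in MRTU transfected cells not a receptor target.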 Put shortly:
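Background-control readout: gain-of-signal fitted against DMSO. After 24 h exposure of transfected HepG2 (MRTU, GAL4-UAS reporters; 3 nM 6-alpha-fluorotestosterone, 1.5 nM norgestrel present), transcripts quantified by RT-PCR and capillary electrophoresis fluorescence.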

Test [15] has as its system zebrafish Peroxisome Proliferator-activated Receptor gamma (PPARg), gene 557037. Description: ATG_zfPPARg_XSP1: Attagene TRANS-FACTORIAL Multi-Species (XSP1) HepG2 Assay for zebrafish Peroxisome Proliferator-activated Receptor gamma (PPARg) (AID 2283801). Put shortly: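 Trans-activation readout of chimeric zebrafish PPARg–GAL4 in transiently transfected human HepG2 cells, 24 h chemical exposure (medium includes 3 nM 6-alpha-fluorotestosterone). Reporter transcripts measured by RT-PCR and capillary electrophoresis, fitted as gain over DMSO.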

For test [16], the target named is Nuclear receptor subfamily 1 group I member 2 (Mus musculus) (UniProt O54915). Put plainly: ATG_mPXR_XSP1: Attagene TRANS-FACTORIAL Multi-Species (XSP1) HepG2 Assay for mouse Pregnane X Receptor (PXR) (AID 2283803). Put shortly:
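Transiently transfected HepG2 cells expressing a receptor-Gal4 chimera drive a GAL4-UAS reporter; 3 nM 6-alpha-fluorotestosterone included. Reporter mRNA read 24 h post-dose by RT-PCR and capillary electrophoresis; gain of signal relative to DMSO.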

Test [17] addresses frog Thyroid hormone Receptor alpha (TRa), thra-a (gene 397942) (UniProt P15204). Put plainly: ATG_frTRa_XSP1: Attagene TRANS-FACTORIAL Multi-Species (XSP1) HepG2 Assay for frog Thyroid hormone Receptor alpha (TRa) (AID 2283804). The procedure, abridged:
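Reporter transcript induction, measured by RT-PCR with 6-FAM labelling and capillary electrophoresis, 24 hr after dosing transiently transfected HepG2 cells expressing a frog TRa-GAL4 fusion; medium contained 3 nM 6-alpha-fluorotestosterone; increase over DMSO scored.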

For test [18], the target named is zebrafish Thyroid Hormone Receptor beta (TRb), thrb (gene 30607) (UniProt Q9PVE4). Put plainly: ATG_zfTRb_XSP1: Attagene TRANS-FACTORIAL Multi-Species (XSP1) HepG2 Assay for zebrafish Thyroid Hormone Receptor beta (TRb) (AID 2283809). Put shortly:
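HepG2 cells transiently transfected with multiplexed GAL4-UAS reporter units expressing chimeric zebrafish TRb–Gal4. Dosed 24 h with 3 nM 6-alpha-fluorotestosterone present; reporter mRNA measured by RT-PCR, HpaI digestion and capillary electrophoresis; gain of signal versus DMSO.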

Test [19] has as its target Peroxisome proliferator-activated receptor gamma (Homo sapiens) (UniProt P37231). Put plainly: ATG_hPPARg_XSP1: Attagene TRANS-FACTORIAL Multi-Species (XSP1) HepG2 Assay for human Peroxisome Proliferator-activated Receptor gamma (PPARg) (AID 2283800). The procedure, abridged: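 Reporter mRNA induction, measured by RT-PCR with capillary electrophoresis 24 h after dosing, scored as gain over DMSO. Transfected HepG2 cells express exogenous NR-Gal4 chimeras driving GAL4-UAS reporters; medium includes 3 nM 6-alpha-fluorotestosterone.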

Test [20] deals with mouse Peroxisome Proliferator-activated Receptor gamma (PPARg), Pparg (gene 19016) (UniProt P37238). Description: ATG_mPPARg_XSP1: Attagene TRANS-FACTORIAL Multi-Species (XSP1) HepG2 Assay for mouse Peroxisome Proliferator-activated Receptor gamma (PPARg) (AID 2283802). Put shortly: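 Readout is reporter mRNA induction, measured by RT-PCR with 6-FAM labelling, HpaI digestion and capillary electrophoresis, 24 h post-dose relative to DMSO. Transient multi-reporter transfection of human HepG2 with mouse PPARg–GAL4 fusion; 3 nM 6-alpha-fluorotestosterone included.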

Where “and” joins values, the source holds several entries; their conditions need not be identical. Equal entries are not always repeated. Inconclusive results are not listed. Some structures have more than one record in an assay (separate samples or runs), and their calls can disagree. Calls of active or inactive are those of the source. The calls were made as follows: active = hit-call score of the fitted dose curve at least 0.9, where 1 is the maximum; inconclusive = response in the unintended direction; inactive = score below 0.9.

Chain of zebrafish Thyroid Hormone Receptor alpha (TRa), thraa (gene 30670) (Q98867 whole entry, looked up, the tested form may be a part): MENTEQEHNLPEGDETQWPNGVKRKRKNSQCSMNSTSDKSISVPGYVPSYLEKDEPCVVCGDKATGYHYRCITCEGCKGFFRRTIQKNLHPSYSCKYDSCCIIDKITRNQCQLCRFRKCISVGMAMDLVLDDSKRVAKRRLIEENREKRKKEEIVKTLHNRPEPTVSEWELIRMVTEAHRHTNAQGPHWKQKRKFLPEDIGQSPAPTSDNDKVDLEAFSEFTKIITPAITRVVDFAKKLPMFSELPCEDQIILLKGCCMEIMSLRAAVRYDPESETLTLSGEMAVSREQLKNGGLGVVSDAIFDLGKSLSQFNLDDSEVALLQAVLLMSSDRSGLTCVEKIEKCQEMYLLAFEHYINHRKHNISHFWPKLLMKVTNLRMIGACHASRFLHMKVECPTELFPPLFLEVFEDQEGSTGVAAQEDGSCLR
Chain of zebrafish Estrogen Receptor (ER1), esr1 (gene 259252) (P57717 whole entry, looked up, the tested form may be a part): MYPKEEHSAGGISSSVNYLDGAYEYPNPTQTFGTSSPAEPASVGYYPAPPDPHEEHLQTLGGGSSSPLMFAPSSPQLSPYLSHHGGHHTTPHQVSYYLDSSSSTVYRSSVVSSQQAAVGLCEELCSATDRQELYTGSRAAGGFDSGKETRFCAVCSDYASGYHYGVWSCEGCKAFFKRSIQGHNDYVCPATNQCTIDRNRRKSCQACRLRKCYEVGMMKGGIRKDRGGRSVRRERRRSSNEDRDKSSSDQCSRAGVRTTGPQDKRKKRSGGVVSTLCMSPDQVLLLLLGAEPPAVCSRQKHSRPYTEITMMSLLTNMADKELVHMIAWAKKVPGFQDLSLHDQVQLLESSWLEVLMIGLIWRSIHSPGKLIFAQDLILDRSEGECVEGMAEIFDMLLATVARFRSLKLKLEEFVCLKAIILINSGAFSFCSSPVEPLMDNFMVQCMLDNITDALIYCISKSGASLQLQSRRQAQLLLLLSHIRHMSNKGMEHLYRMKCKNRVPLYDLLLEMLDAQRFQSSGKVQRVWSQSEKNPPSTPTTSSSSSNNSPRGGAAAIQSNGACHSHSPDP
Chain of GAL4 Transcription Factor (Internal Marker), GAL4 (gene 855828) (P04386 whole entry, looked up, the tested form may be a part): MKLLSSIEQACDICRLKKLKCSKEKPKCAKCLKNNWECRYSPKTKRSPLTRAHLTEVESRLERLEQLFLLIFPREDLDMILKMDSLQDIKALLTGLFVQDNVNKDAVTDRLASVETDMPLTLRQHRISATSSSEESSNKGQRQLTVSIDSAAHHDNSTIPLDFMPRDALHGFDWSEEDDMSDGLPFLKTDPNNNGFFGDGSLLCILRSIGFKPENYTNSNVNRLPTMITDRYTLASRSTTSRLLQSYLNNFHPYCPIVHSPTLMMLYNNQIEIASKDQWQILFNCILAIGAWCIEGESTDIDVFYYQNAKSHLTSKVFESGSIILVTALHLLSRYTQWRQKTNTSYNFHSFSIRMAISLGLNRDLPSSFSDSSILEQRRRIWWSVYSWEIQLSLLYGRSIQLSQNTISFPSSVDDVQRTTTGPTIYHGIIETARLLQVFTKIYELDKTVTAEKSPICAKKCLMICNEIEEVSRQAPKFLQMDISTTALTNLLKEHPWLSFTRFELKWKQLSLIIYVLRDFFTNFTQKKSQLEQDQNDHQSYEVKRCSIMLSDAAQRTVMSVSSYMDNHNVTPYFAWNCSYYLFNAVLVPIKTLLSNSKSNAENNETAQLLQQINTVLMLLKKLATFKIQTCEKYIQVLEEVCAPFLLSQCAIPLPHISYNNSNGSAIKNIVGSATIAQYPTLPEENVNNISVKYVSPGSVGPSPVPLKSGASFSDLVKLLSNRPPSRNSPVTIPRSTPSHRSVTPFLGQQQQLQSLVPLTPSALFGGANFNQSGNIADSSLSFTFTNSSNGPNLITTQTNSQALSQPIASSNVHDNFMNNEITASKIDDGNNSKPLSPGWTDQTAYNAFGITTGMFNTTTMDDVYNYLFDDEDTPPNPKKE
Chain of Estrogen receptor beta (Homo sapiens) (Q92731 whole entry, looked up, the tested form may be a part): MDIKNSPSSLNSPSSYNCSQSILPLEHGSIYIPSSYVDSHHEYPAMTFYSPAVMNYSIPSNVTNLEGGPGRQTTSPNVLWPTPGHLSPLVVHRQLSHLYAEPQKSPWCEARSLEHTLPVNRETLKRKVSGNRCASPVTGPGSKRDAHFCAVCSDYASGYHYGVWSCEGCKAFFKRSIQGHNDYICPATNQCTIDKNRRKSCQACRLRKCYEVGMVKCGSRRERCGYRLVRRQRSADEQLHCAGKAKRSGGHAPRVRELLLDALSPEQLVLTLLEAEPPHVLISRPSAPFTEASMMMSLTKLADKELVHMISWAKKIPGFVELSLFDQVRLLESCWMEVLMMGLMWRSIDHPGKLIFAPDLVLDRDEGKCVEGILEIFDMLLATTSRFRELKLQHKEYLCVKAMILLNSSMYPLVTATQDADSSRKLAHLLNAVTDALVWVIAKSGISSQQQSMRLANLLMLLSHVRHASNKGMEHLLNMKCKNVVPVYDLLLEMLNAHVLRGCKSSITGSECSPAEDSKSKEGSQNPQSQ
Chain of chicken Estrogen Receptor (ERa), ESR1 (gene 396099) (P06212 whole entry, looked up, the tested form may be a part): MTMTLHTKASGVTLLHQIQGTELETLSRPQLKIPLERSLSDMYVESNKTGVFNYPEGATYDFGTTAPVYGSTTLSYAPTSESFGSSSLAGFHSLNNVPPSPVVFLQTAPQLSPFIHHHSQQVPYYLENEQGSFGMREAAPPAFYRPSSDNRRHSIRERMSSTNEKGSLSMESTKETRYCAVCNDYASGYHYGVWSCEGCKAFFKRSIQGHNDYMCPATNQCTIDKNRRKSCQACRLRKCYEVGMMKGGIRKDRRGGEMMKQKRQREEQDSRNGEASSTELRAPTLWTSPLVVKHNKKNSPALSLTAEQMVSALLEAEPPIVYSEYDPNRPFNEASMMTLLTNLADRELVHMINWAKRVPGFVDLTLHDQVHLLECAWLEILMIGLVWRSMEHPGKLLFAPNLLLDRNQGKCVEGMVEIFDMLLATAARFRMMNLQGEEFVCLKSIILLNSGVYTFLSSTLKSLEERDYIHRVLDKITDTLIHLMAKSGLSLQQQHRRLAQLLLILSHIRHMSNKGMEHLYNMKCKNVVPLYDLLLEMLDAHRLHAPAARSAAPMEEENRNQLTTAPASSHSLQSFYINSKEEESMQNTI
Chain of human Thyroid hormone Receptor alpha (TRa), THRA (gene 7067) (P10827 whole entry, looked up, the tested form may be a part): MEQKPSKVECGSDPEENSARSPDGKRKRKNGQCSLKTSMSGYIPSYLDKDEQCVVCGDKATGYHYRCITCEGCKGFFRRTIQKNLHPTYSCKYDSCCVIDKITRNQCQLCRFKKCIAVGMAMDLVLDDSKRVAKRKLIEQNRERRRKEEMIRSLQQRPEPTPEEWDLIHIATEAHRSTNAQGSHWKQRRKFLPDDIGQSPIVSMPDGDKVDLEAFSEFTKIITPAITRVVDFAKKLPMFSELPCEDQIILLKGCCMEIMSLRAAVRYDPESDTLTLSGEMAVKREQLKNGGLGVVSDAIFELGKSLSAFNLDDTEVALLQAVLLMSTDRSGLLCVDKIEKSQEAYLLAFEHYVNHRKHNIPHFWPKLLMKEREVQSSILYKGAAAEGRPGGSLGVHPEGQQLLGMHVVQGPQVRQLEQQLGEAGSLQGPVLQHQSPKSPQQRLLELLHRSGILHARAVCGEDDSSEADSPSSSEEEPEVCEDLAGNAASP
Chain of zebrafish Thyroid Hormone Receptor beta (TRb), thrb (gene 30607) (Q9PVE4 whole entry, looked up, the tested form may be a part): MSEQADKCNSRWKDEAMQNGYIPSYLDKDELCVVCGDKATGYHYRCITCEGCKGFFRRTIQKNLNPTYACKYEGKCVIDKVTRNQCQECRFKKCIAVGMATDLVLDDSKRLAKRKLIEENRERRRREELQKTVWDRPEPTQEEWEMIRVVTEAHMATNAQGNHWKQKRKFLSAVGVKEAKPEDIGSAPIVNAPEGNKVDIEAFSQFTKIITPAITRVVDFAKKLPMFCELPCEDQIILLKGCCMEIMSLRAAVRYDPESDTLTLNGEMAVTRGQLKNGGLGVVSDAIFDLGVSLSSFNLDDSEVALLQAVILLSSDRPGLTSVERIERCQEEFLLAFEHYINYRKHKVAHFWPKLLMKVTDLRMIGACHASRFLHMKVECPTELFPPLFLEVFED
Chain of frog Thyroid hormone Receptor alpha (TRa), thra-a (gene 397942) (P15204 whole entry, looked up, the tested form may be a part): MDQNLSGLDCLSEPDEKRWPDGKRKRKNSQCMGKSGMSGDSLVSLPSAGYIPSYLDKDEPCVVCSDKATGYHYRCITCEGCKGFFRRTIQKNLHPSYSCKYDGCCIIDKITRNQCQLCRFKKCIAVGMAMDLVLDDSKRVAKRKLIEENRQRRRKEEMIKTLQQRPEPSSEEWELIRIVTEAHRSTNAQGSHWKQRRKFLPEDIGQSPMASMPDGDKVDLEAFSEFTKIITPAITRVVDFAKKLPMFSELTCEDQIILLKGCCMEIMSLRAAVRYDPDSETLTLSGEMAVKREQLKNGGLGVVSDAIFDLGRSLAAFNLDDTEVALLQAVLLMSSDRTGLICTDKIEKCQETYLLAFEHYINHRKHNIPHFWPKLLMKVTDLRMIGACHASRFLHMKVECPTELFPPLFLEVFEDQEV
Chain of Nuclear receptor subfamily 1 group I member 2 (Mus musculus) (O54915 whole entry, looked up, the tested form may be a part): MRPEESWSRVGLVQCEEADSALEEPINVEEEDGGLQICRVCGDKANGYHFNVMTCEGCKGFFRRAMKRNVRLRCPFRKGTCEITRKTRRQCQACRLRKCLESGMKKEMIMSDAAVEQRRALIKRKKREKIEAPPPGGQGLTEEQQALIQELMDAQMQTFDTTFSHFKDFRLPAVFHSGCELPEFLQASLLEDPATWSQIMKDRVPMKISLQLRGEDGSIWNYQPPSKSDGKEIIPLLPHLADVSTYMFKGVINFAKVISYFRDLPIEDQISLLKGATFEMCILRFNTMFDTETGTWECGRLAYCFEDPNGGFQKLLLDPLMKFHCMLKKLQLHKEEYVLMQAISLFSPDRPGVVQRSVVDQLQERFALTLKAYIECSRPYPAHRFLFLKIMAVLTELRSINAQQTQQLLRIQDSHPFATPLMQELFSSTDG

Consider `C[C@]12CCC(=O)C[C@@H]1CC[C@@H]1[C@@H]2CC[C@]2(C)[C@@H](O)CC[C@@H]12`, for which the molecule was called inactive in test [1], in [2], in test [3], in test [4], in [5] and in test [6]. For the same molecule, the result in [7], in [8], in test [10], in test [11] and in test [12] was inactive. In addition, the AC50 in test [9] was 0.0339 µM (active); in test [13] it was 0.198 µM (active).
As for `O=S(=O)(c1ccc(Cl)cc1)c1ccc(Cl)cc1`, the result in test [7], in test [8] and in test [12] was inactive. In addition, the AC50 was 8.12 µM (active) in [8]; 26.6 µM (active) and 37.7 µM (active) in test [10]; 35.3 µM (active) and 19.3 µM (active) in [11].
As to `CC(C)C1CCC(Cc2ccc(Cl)cc2)C1(O)Cn1cncn1` (centres undefined), the molecule was called inactive in test [7], in [8], in [14], in test [10], in test [11] and in [12].
Regarding `CC(C)(C)CC(C)(C)c1ccc(O)cc1`, the molecule was classed as inactive in [1], in test [15], in test [16], in [17], in [3] and in test [4]. For the same molecule, the molecule was classed as inactive in [18], in test [6], in test [7], in test [8] and in test [12]. The AC50 in test [11] is 4.49 µM (active).
For the molecule `C[C@]12CC[C@H](O)CC1=CC[C@@H]1[C@@H]2CC[C@]2(C)C(=O)CC[C@@H]12`, the call in test [7] and in test [14] was inactive. In addition, the AC50 is 1.14 µM (active) and 962 nM (active) in [8]; 13.9 µM (active) and 7.49 µM (active) in test [10]; 2.19 µM (active) and 1.14 µM (active) in [11]; 2.39 µM (active) and 1.46 µM (active) in [12].
Consider `Oc1ccc(-c2ccccc2)cc1`, for which the molecule was classed as inactive in [7]. Also, the AC50 in test [8] was 1.16 µM (active) and 1.68 µM (active); in test [10], 4.42 µM (active) and 8.23 µM (active); in test [11], 712 nM (active) and 200 nM (active); in test [12] it was 2.6 µM (active) and 1.43 µM (active).
Regarding `CC12CC1(C)C(=O)N(c1cc(Cl)cc(Cl)c1)C2=O` (centres undefined), the molecule was called inactive in test [19], in [17], in test [2], in [3], in test [4] and in test [18]. Moreover, the outcome in test [6], in test [7], in test [8], in [14], in [10] and in test [11] was inactive. Moreover, the molecule was classed as inactive in [12]. Moreover, the AC50 in test [20] is 39.2 µM (active); in test [16], 19.7 µM (active); in test [11], 58.5 µM (active).

In general, AC50 refers to the concentration giving half of the maximal activity seen.
